Assay outcomes from PubChem BioAssay.
CYP2C19 act = cytochrome P450 2C19 (human) activation; activation factor at 5 µM; 96,000 tested, under 10 active; recombinant CYP2C19, luciferin-H EGE luminescence; active compounds read high; 0 = fully inhibited enzyme, 1 = untreated enzyme; AID 1025;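 active = activation factor of at least 2 at 5 µM in the primary screen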
Measles CPE = protection of cells from measles virus; Measles virus-infected cells, CPE protection, absorbance; protection (pct of control), % at 4 µM; actives 1.5% (n = 140,000); in the data active = protection mostly above about 24%, no sharp cut-off; inactive = mostly below about 26%
CYP2C19 inhib = inhibitors of human CYP2C19. P33261. CYP2C19 Supersomes, luciferin-H EGE luminescence, 30 min. inhibition, % at 5 µM. actives 21% (n = 96,000);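 active = CYP2C19 inhibition above a set limit at 5 µM in the primary screen, cut at about 50% in these data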
CYP2C9 activ = activators of human CYP2C9; P11712; recombinant CYP2C9, luciferin-H conversion, luminescence; active compounds read high; factor 1 = untreated enzyme, 0 = blocked; activation factor at 5 µM; actives 1.4% (n = 96,000);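 active = activation factor of 2 or more for CYP2C9 at a 5 µM dose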
Target sequence (P11712 whole entry, looked up): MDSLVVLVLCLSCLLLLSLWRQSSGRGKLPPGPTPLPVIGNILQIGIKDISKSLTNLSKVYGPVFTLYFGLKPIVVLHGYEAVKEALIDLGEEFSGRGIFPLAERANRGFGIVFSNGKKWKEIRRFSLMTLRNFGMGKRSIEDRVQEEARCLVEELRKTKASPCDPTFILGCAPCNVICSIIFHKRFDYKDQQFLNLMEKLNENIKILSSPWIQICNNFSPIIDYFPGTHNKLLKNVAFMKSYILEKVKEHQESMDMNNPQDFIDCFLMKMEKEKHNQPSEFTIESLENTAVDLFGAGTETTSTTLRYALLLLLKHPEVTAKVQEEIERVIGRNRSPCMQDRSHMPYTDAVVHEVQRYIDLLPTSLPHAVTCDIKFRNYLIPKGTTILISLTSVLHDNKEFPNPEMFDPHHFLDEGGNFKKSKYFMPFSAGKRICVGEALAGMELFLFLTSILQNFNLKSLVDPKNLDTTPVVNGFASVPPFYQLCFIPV
CYP2C9 inhib = human CYP2C9 inhibition; P11712; AID 777; CYP2C9 Supersomes, luciferin-H conversion, luminescence; inhibition, % at 5 µM; actives 20% (n = 96,000);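 active = blocking of liver enzyme CYP2C9 beyond about 50% at 5 µM, limit read from the data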
Hits are given with their value; n = inactive; x = not tested or not shown. This is a sample that favours compounds with a hit; in the whole collection about 22% have one here.

SMILES	CYP2C19 act	Measles CPE	CYP2C19 inhib	CYP2C9 activ	CYP2C9 inhib
Cc1ccc(-c2csc(NC(=O)c3ccc(-c4ccccc4)cc3)n2)o1	n	n	n	n	n
Cc1c(CC(=O)O)c(=O)oc2cc(OCc3nn[nH]n3)ccc12	n	n	n	n	n
COC(=O)c1cc(COc2ccc3ccc(=O)oc3c2)c(C)o1	n	n	n	n	n
Cc1cc(C)n2c(SCc3ccc(Cl)cc3Cl)nnc2n1	n	n	70.2	n	n
CC(C)c1ccc(NS(=O)(=O)c2ccc(Cl)nc2)cc1	x	n	x	x	x
Cc1ccc(-c2nc3n(n2)Cc2ccccc2-3)cc1	x	n	x	x	x
O=C(OC1CCc2ccccc2C1=O)c1ccccc1O (configuration not stated)	n	n	82	n	90
COc1ccc(NC(=O)CSc2nc3c(c(=O)n2-c2ccccc2OC)SCC3)cc1	n	n	n	n	n
CCn1c(C)c2c(C)nnc(C)c2c1C	n	n	n	n	n
CCN(CCCNC(=O)c1c(C)cc(=O)oc1C)c1ccccc1	n	n	98	n	83
Cc1cc(C)c(S(=O)(=O)N2CCCCC2)cc1N(C)S(=O)(=O)c1ccc(Cl)cc1	n	n	n	n	71
Cc1ccc(C(=O)OCC(=O)NCCN2C(=O)CSC2=O)cc1	x	n	x	x	x
CCCCN(CCCNC(=O)c1c(C)cc(=O)oc1C)c1ccccc1	n	n	51	n	90
CN(C)CCNC(=O)C1CC(=O)N(c2ccc(F)c(Cl)c2)C1 (configuration not stated)	n	n	n	n	n
Cc1ccc(C(=O)O)cc1N1C(=O)c2cccc3cc(Br)cc(c23)C1=O	n	n	n	n	n
Cc1ccc(NS(=O)(=O)c2cccc(C(=O)O)c2)c(C)c1	n	n	n	n	n
O=C(Nc1ccc2c(c1)OCCO2)C1CCN(c2nnnn2-c2ccccc2)CC1	n	n	n	n	n
c1ccc2c(Nc3nnc(-c4ccncc4)s3)cccc2c1	n	n	96.5	n	90.1
Cc1ccc(S(=O)(=O)c2nc(NCc3ccc4c(c3)OCO4)sc2Cl)cc1	n	n	n	n	n
COc1ccc(CNC(=O)Cn2nc(-c3ccc4c(c3)OCCO4)ccc2=O)cc1	n	n	n	n	60
Cn1cc(Cl)c(C(=O)NC2CCCCCC2)n1	n	n	67	n	n
Cc1ccccc1CSCCNC(=O)CCSc1ccccc1	n	n	n	n	76
C=CCCCCCCCCc1nc(=S)[nH][nH]1	n	n	n	n	50
O=c1oc2ccccc2c(Nc2ccccc2)c1[N+](=O)[O-]	x	n	x	x	x
COC(=O)CSc1nnc(-c2ccco2)n1-c1ccc(C)cc1	n	n	n	n	n
SMILES	CYP2C19 act	Measles CPE	CYP2C19 inhib	CYP2C9 activ	CYP2C9 inhib
CS(=O)(=O)N1CCC(C(=O)Nc2ccc3c(c2)OCCO3)CC1	n	n	n	n	n
CCCCCOc1ccc(Cl)cc1CN1CCOCC1	n	n	90.5	n	54.2
CCOc1ccc(NC(=O)c2cnccn2)cc1	x	n	x	x	x
COC(=O)c1nnn(CC(=O)Nc2cccc(Cl)c2)c1C(=O)OC	n	n	79.1	n	70.5
COc1ccc(OCCNc2cc(N3CCOCC3)ccc2[N+](=O)[O-])cc1	n	n	n	n	63
Cc1onc(-c2ccccc2Cl)c1C(=O)Nc1ccc(S(=O)(=O)NCC2CCCO2)cc1 (configuration not stated)	n	n	n	n	67
O=C(NCc1ccco1)c1sc2ccccc2c1Cl	x	n	x	x	x
O=C(Nc1cccc(C(F)(F)F)c1)C1CCCCC1	n	n	87	n	69
Cc1cccc(-n2ncc3c(N4CCCC4)ncnc32)c1	x	n	x	x	x
